Results as given in PubChem BioAssay AID1159580 (chemical genetic matrix, 2015).
“And” between values parts separate entries of the source, which are not always exact repeats. Identical values can stand only once. About 2,000 (36%) of roughly 5,500 compounds were called active. Another 18% or so got no clear call; they are omitted. No stated cut-off is given here; in the data, active means normalized growth mostly below about 0.91 (no sharp cut-off); inconclusive means no clear call, values can overlap the other calls; inactive means mostly above about 0.92. The list shows a part of the results.

Assay: chemical genetic growth profiling, strain panel (AID 1159580);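 further: tested at 20 µM; growth read once vehicle control cultures reached saturation at 30 °C; 1 = growth at the plate median or of vehicle wells; lower values mean less growth of the strain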
Details: S. cerevisiae deletion strains, growth OD

Measured: normalized growth

CC1(C)NC(=O)N(c2ccc([N+](=O)[O-])c(C(F)(F)F)c2)C1=O
inactive: locus YAL013W, strain DEP1, hits give low values 1.01 and 0.99 | locus YAL021C, strain ccr4, hits give low values 1.02 | locus YAL026C, strain drs2, hits give low values 0.983 | locus YAL030W, strain snc1, hits give low values 0.99 | locus YAL040C, strain CLN3, hits give low values 1.05 | locus YBL061C, strain skt5, hits give low values 0.98 | locus YBR009C, strain hhf1, hits give low values 0.982 | locus YBR021W, strain FUR4, hits give low values 1.02 | locus YBR023C, strain chs3, hits give low values 0.987 | locus YBR171W, strain sec66, hits give low values 0.98 | locus YBR229C, strain ROT2, hits give low values 1.01 | locus YBR231C, strain swc5, hits give low values 0.989 | locus YBR279W, strain paf1, hits give low values 0.994 | locus YCL011C, strain gbp2, hits give low values 0.985 | locus YCL016C, strain dcc1, hits give low values 0.986 | locus YCL029C, strain bik1, hits give low values 0.967 | locus YCL061C, strain MRC1 (second series), hits give low values 1 | locus YCL061C, strain MRC1, hits give low values 0.976 | locus YCL069W, strain vba3, hits give low values 0.98 | locus YCR088W, strain abp1, hits give low values 0.982 | locus YDL005C, strain med2, hits give low values 0.993 | locus YDL035C, strain GPR1, hits give low values 1 | locus YDL040C, strain nat1, hits give low values 0.984 | locus YDL074C, strain BRE1, hits give low values 1.02 | locus YDL101C, strain DUN1, hits give low values 1.01 | locus YDL134C, strain PPH21, hits give low values 1.02 | locus YDL185W, strain tfp1, hits give low values 0.977 | locus YDL192W, strain arf1, hits give low values 0.983 | locus YDR001C, strain nth1, hits give low values 0.985 | locus YDR069C, strain doa4, hits give low values 0.99 | locus YDR101C, strain arx1, hits give low values 0.982 | locus YDR137W, strain rgp1, hits give low values 0.894 | locus YDR150W, strain NUM1, hits give low values 1.03 | locus YDR159W, strain sac3, hits give low values 0.985 | locus YDR162C, strain NBP2, hits give low values 1 | locus YDR195W, strain ref2 0.975 | locus YDR297W, strain sur2, hits give low values 0.99 | locus YDR318W, strain mcm21, hits give low values 0.994 | locus YDR334W, strain swr1, hits give low values 0.989 | locus YDR335W, strain msn5, hits give low values 0.994 | locus YDR363W, strain ESC2, hits give low values 0.975 | locus YDR388W, hits give low values 0.983 | locus YDR392W, strain spt3, hits give low values 0.998 | locus YDR502C, strain sam2, hits give low values 0.984 | locus YEL003W, strain gim4, hits give low values 0.985 | locus YEL037C, strain rad23, hits give low values 0.988 | locus YEL061C, strain CIN8 (second series), hits give low values 0.989 | locus YEL061C, strain CIN8, hits give low values 0.999 | locus YER002W, strain NOP16, hits give low values 0.996 | locus YER015W, strain faa2, hits give low values 0.971 | locus YER016W, strain bim1, hits give low values 0.983 | locus YER110C, hits give low values 0.971 | locus YER111C, strain swi4, hits give low values 0.985 | locus YER155C, strain BEM2 (second series), hits give low values 0.987 | locus YER155C, strain BEM2, hits give low values 0.996 | locus YER167W, strain BCK2, hits give low values 1.01 | locus YFR010W, strain ubp6, hits give low values 0.985 | locus YGL078C, strain dbp3, hits give low values 0.986 | locus YGL086W, strain mad1, hits give low values 0.992 | locus YGL167C, strain pmr1, hits give low values 0.983 | locus YGL173C, strain kem1, hits give low values 0.976 | locus YGL227W, strain vid30, hits give low values 0.973 | locus YGL240W, strain doc1, hits give low values 0.98 | locus YGL248W, strain PDE1, hits give low values 1.01 | locus YGL253W, strain hxk2, hits give low values 0.985 | locus YGR078C, strain PAC10, hits give low values 1.01 and 0.981 | locus YGR135W, strain pre9, hits give low values 0.98 | locus YGR229C, strain SMI1, hits give low values 1.02 | locus YGR252W, strain gcn5, hits give low values 0.978 | locus YHR013C, strain ard1, hits give low values 0.97 | locus YHR027C, strain rpn1, hits give low values 0.984 | locus YHR030C, strain SLT2, hits give low values 1.01 and 0.984 | locus YHR079C, strain IRE1 (second series), hits give low values 0.988 | locus YHR079C, strain IRE1, hits give low values 1 | locus YHR094C, strain hxt1, hits give low values 0.986 | locus YHR129C, strain ARP1, hits give low values 1.01 | locus YHR142W, strain chs7, hits give low values 0.986 | locus YHR200W, strain rpn10, hits give low values 0.987 | locus YIL066C, strain RNR3, hits give low values 1.02 | locus YIL073C, strain SPO22, hits give low values 1 | locus YIL125W, strain kgd1, hits give low values 0.986 | locus YIR030C, strain dcg1, hits give low values 0.983 | locus YJL092W, strain hpr5, hits give low values 0.978 | locus YJL095W, strain BCK1 (second series), hits give low values 0.982 | locus YJL095W, strain BCK1, hits give low values 0.991 and 1 | locus YJL115W, strain asf1, hits give low values 0.992 | locus YJL129C, strain trk1, hits give low values 0.991 | locus YJL134W, strain LCB3, hits give low values 1.01 | locus YJL154C, strain vps35, hits give low values 0.988 | locus YJL164C, strain tpk1, hits give low values 0.985 | locus YJL166W, strain qcr8, hits give low values 0.986 | locus YJL168C, strain set2, hits give low values 0.987 | locus YJL187C, strain SWE1 (second series), hits give low values 1.01 | locus YJL187C, strain SWE1, hits give low values 0.981 | locus YJR043C, strain POL32, hits give low values 1 | locus YJR066W, strain TOR1, hits give low values 0.956
